Measured values from PubChem BioAssay (EPA / NIEHS).
Inconclusive results are not listed. Activity calls are given as the source filed them. The calls were made as follows, unless noted: active = hit-call score of the fitted dose curve at least 0.9, where 1 is the maximum; inactive = score below 0.9.

Assays:
[1] = ATG_NF_kB_CIS: Attagene CIS-FACTORIAL HepG2 Assay for human Nuclear Factor Kappa B (NF-kB) (AID 2282991); details: HepG2 Attagene cis-factorial NF-kB reporter mRNA; actives raise or lower the signal
In short: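 HepG2, transient multi-reporter transfection, cis promoter elements (endogenous TFs). 24 h exposure. Total RNA → RT → PCR → 6-FAM label → HpaI → CE. Gain/loss vs DMSO.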

[2] = ATG_NRF2_ARE_CIS: Attagene CIS-FACTORIAL HepG2 Assay for human Nuclear Factor Erythroid 2 Related Factor 2 (NFR2) response to Antioxidant Response Elements (ARE) (AID 2282992); details: HepG2 Attagene ARE/NRF2 reporter, transcription factor activity; actives raise or lower the signal
In short: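 Fluorescence intensity of reporter-specific cDNA fragments, separated by capillary electrophoresis, reflects mRNA induction in transfected HepG2 cells at 24 h. Activity is fitted bidirectionally, DMSO serving as baseline.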

[3] = ATG_Oct_MLP_CIS: Attagene CIS-FACTORIAL HepG2 Assay for human Octamer-Binding Transcription Factor (Oct) (AID 2282993); details: HepG2 Attagene cis-factorial Oct reporter, mRNA; actives raise or lower the signal
In short: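 After 24 h compound exposure, transfected HepG2 cells were lysed for total RNA; reporter-specific cDNA was PCR-amplified, fluorescently labelled and sized by capillary electrophoresis. Bidirectional curve fitting used DMSO as baseline.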

[4] = target: Cellular tumor antigen p53 (Homo sapiens) (UniProt P04637); assay: ATG_p53_CIS: Attagene CIS-FACTORIAL HepG2 Assay for human p53 Transcription Factor (AID 2282994); details: HepG2 p53 cis-element reporter, Attagene mRNA; actives raise or lower the signal
Sequence of Cellular tumor antigen p53 (Homo sapiens) (P04637 whole entry, looked up): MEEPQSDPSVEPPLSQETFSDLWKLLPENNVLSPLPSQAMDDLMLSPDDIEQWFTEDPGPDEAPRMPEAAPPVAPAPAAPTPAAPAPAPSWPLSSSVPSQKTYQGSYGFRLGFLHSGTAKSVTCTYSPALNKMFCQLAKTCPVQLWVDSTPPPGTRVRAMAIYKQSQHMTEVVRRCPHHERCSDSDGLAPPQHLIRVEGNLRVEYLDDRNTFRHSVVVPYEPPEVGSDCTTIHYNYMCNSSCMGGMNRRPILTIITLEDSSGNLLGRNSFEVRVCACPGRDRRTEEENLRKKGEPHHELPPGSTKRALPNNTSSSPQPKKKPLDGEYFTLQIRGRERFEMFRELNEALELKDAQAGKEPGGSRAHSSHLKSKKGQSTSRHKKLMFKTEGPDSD
In short: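 Transiently transfected HepG2 (multiple cis reporter transcription units); exposure 24 h; reporter RNA via RT-PCR, 6-FAM extension, 2 h HpaI digest at 37 C, CE detection; DMSO baseline.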

[5] = target: Nuclear receptor subfamily 1 group I member 2 (Homo sapiens) (UniProt O75469); assay: ATG_PXR_TRANS: Attagene TRANS-FACTORIAL HepG2 Assay for human Pregnane X Receptor (PXR) (AID 2283008; active = hit-call score of the fitted dose curve at least 0.9, where 1 is the maximum)
Sequence of Nuclear receptor subfamily 1 group I member 2 (Homo sapiens) (O75469 whole entry, looked up, the tested form may be a part): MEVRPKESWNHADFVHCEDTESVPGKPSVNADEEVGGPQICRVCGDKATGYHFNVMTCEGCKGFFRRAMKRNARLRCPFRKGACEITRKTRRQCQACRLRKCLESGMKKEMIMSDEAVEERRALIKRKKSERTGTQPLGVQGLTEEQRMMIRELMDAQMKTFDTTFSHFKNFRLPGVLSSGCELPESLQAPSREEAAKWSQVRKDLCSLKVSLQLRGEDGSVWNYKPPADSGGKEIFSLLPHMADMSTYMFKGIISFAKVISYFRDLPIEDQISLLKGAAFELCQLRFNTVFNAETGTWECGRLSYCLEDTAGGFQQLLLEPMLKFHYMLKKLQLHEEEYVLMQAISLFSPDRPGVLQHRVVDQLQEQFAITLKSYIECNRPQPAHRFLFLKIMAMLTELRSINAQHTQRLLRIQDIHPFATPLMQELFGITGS
In short: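 Transient HepG2 transfectants carrying multiplexed reporter transcription units; PXR activity read through a Gal4 chimera. 24 h exposure. RT-PCR/CE fluorescence; upward curve fit referenced to DMSO.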

[6] = target: human RAR-related Orphan Receptor beta (RORb), RORB (gene 6096) (UniProt Q92753); assay: ATG_RORb_TRANS: Attagene TRANS-FACTORIAL HepG2 Assay for human RAR-related Orphan Receptor beta (RORb) (AID 2283010; active = hit-call score of the fitted dose curve at least 0.9, where 1 is the maximum)
Sequence of human RAR-related Orphan Receptor beta (RORb), RORB (gene 6096) (Q92753 whole entry, looked up, the tested form may be a part): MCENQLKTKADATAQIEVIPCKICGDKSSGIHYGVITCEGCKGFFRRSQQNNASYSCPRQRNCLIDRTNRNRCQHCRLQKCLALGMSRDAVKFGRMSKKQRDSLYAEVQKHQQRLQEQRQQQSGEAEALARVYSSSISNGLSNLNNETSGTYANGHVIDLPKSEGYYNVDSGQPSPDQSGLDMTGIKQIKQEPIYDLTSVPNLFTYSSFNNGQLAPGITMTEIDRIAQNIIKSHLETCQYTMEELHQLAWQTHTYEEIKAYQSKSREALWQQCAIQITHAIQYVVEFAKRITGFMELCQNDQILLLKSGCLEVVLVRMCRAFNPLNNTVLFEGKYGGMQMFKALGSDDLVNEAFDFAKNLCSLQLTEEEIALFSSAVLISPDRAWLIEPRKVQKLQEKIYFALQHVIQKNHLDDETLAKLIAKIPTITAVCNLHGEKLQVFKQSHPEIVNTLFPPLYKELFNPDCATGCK
In short: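 Transfect HepG2 with multiple GAL4-UAS reporter transcription units; dose chemicals for 24 h; isolate RNA, reverse-transcribe and PCR-amplify reporter sequences; label, digest and resolve fragments by capillary electrophoresis; fit increases relative to DMSO.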

[7] = target: human Peroxisome Proliferator-activated Receptor delta (PPARd), PPARD (gene 5467) (UniProt Q03181); assay: ATG_PPARd_TRANS: Attagene TRANS-FACTORIAL HepG2 Assay for human Peroxisome Proliferator-activated Receptor delta (PPARd) (AID 2283002; active = hit-call score of the fitted dose curve at least 0.9, where 1 is the maximum)
Sequence of human Peroxisome Proliferator-activated Receptor delta (PPARd), PPARD (gene 5467) (Q03181 whole entry, looked up, the tested form may be a part): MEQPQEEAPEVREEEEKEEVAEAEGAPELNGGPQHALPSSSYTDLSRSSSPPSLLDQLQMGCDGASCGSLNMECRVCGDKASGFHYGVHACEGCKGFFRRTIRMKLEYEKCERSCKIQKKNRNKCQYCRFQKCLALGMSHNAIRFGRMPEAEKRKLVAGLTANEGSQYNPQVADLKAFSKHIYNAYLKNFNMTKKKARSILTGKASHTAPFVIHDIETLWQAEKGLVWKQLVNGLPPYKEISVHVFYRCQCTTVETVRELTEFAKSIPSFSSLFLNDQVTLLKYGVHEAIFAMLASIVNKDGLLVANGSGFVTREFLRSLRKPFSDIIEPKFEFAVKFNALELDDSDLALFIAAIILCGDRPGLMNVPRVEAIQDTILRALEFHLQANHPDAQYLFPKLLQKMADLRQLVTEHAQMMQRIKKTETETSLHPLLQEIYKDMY
In short: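 Measured quantity: GAL4-UAS reporter transcript induction in HepG2 after 24 h chemical dosing, with NR-Gal4 chimeras supplied by transient transfection. Detection by RT-PCR and capillary electrophoresis; upward fit against DMSO.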

[8] = target: Retinoic acid receptor RXR-alpha (Homo sapiens) (UniProt P19793); assay: ATG_RXRa_TRANS: Attagene TRANS-FACTORIAL HepG2 Assay for human Retinoid X Receptor alpha (RXRa) (AID 2283012; active = hit-call score of the fitted dose curve at least 0.9, where 1 is the maximum)
Sequence of Retinoic acid receptor RXR-alpha (Homo sapiens) (P19793 whole entry, looked up, the tested form may be a part): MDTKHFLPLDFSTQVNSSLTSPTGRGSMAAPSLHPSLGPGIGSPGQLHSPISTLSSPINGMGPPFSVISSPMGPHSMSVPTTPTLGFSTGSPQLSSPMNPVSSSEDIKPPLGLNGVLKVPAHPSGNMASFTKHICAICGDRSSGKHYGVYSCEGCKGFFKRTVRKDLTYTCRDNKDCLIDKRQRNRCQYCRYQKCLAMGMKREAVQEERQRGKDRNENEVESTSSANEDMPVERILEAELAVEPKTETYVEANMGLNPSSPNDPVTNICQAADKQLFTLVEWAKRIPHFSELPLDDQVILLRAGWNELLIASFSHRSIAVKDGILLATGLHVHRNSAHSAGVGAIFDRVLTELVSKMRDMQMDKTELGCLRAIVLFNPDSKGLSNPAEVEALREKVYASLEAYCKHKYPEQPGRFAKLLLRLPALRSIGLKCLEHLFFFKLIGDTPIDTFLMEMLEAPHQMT
In short: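 Measures exogenous chimeric NR-GAL4 activity in transfected HepG2 liver cells after 24 h of dosing. Induced reporter mRNA was detected by RT-PCR with capillary electrophoresis, and gain of signal was analysed against DMSO.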

[9] = target: Retinoic acid receptor alpha (Homo sapiens) (UniProt P10276); assay: ATG_RARa_TRANS: Attagene TRANS-FACTORIAL HepG2 Assay for human Retinoic Acid Receptor alpha (RARa) (AID 2283005; active = hit-call score of the fitted dose curve at least 0.9, where 1 is the maximum)
Sequence of Retinoic acid receptor alpha (Homo sapiens) (P10276 whole entry, looked up, the tested form may be a part): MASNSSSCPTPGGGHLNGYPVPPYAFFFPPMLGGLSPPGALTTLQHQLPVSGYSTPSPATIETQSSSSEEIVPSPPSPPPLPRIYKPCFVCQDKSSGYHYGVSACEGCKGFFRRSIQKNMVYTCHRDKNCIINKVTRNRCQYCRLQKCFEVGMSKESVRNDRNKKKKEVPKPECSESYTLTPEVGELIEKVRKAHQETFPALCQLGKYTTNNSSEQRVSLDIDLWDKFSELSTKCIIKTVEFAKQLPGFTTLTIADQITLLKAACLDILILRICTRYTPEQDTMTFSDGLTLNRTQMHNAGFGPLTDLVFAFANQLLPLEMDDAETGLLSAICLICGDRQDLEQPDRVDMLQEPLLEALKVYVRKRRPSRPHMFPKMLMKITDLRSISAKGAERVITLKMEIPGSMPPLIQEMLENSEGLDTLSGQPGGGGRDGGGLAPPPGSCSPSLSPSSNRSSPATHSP
In short: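 HepG2 cells transiently transfected with multiple reporter units expressing chimeric RARα-GAL4 fusion, with GAL4-UAS-driven reporters. After 24 h compound exposure, reporter mRNA induction quantified by RT-PCR and capillary electrophoresis with fluorescent labeling; gain-of-signal fitted relative to DMSO control.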

[10] = target: human Peroxisome Proliferator-activated Receptor alpha (PPARa), PPARA (gene 5465) (UniProt Q07869); assay: ATG_PPARa_TRANS: Attagene TRANS-FACTORIAL HepG2 Assay for human Peroxisome Proliferator-activated Receptor alpha (PPARa) (AID 2283001; active = hit-call score of the fitted dose curve at least 0.9, where 1 is the maximum)
Sequence of human Peroxisome Proliferator-activated Receptor alpha (PPARa), PPARA (gene 5465) (Q07869 whole entry, looked up): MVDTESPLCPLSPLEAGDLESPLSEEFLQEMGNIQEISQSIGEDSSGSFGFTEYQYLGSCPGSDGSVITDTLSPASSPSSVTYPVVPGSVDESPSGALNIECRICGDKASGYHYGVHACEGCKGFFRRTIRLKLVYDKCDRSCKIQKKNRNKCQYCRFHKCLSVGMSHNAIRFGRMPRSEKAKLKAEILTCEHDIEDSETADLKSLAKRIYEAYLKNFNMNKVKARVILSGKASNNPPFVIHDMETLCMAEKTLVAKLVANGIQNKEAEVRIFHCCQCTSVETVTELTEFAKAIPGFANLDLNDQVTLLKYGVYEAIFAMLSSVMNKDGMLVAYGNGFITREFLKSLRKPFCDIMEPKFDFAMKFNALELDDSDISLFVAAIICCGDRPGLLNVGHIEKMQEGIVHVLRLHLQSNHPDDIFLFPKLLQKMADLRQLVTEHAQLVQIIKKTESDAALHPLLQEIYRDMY
In short: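 Cells (HepG2) are transfected with multiple reporter transcription units, exposed to chemical for 24 h, then total RNA is reverse-transcribed and amplified. Labelled products are quantified by capillary electrophoresis; induction is referenced to DMSO.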

[11] = target: human RAR-related Orphan Receptor gamma (RORg), RORC (gene 6097) (UniProt P51449); assay: ATG_RORg_TRANS: Attagene TRANS-FACTORIAL HepG2 Assay for human RAR-related Orphan Receptor gamma (RORg) (AID 2283011; active = hit-call score of the fitted dose curve at least 0.9, where 1 is the maximum)
Sequence of human RAR-related Orphan Receptor gamma (RORg), RORC (gene 6097) (P51449 whole entry, looked up, the tested form may be a part): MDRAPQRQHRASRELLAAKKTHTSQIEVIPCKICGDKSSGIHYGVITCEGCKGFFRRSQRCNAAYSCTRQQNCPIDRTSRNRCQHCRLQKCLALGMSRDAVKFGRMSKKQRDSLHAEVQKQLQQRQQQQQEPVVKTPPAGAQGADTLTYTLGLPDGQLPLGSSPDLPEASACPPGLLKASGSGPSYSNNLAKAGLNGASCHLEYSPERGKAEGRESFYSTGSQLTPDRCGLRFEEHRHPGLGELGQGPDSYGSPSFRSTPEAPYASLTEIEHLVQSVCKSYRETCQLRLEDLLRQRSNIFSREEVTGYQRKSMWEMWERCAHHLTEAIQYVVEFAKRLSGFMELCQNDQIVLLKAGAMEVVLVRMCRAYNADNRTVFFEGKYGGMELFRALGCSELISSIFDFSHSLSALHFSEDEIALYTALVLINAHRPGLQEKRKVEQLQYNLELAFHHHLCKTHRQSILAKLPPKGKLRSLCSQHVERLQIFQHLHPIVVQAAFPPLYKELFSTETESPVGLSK
In short: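 Activity is scored as increase in GAL4-UAS reporter mRNA over DMSO, detected by fluorescent RT-PCR and capillary electrophoresis in HepG2 cells transiently expressing a RORg-Gal4 chimera, 24 h after dosing.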

[12] = target: Peroxisome proliferator-activated receptor gamma (Homo sapiens) (UniProt P37231); assay: ATG_PPARg_TRANS: Attagene TRANS-FACTORIAL HepG2 Assay for human Peroxisome Proliferator-activated Receptor-gamma (PPARg) (AID 2283007; active = hit-call score of the fitted dose curve at least 0.9, where 1 is the maximum)
Sequence of Peroxisome proliferator-activated receptor gamma (Homo sapiens) (P37231 whole entry, looked up): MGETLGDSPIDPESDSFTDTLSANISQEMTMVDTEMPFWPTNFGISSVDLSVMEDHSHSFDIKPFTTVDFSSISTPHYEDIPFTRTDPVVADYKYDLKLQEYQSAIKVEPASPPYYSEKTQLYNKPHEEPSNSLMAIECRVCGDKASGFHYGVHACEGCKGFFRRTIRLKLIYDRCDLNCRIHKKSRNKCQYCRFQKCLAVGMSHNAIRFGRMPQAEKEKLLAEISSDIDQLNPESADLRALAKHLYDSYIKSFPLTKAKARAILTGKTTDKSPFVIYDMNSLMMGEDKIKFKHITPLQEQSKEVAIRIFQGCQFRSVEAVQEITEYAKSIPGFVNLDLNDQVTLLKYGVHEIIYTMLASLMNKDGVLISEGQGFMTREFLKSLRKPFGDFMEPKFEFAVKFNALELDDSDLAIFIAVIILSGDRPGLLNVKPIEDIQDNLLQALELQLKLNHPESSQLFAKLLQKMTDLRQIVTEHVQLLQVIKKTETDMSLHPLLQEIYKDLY
In short: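 Multiplexed reporter transcription units in HepG2, 24 h dosing, reporter transcripts quantified by fluorescent RT-PCR and capillary electrophoresis. Increase over DMSO scored.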

[13] = target: human Retinoic Acid Receptor gamma (RARg), RARG (gene 5916) (UniProt P13631); assay: ATG_RARg_TRANS: Attagene TRANS-FACTORIAL HepG2 Assay for human Retinoic Acid Receptor gamma (RARg) (AID 2283009; active = hit-call score of the fitted dose curve at least 0.9, where 1 is the maximum)
Sequence of human Retinoic Acid Receptor gamma (RARg), RARG (gene 5916) (P13631 whole entry, looked up, the tested form may be a part): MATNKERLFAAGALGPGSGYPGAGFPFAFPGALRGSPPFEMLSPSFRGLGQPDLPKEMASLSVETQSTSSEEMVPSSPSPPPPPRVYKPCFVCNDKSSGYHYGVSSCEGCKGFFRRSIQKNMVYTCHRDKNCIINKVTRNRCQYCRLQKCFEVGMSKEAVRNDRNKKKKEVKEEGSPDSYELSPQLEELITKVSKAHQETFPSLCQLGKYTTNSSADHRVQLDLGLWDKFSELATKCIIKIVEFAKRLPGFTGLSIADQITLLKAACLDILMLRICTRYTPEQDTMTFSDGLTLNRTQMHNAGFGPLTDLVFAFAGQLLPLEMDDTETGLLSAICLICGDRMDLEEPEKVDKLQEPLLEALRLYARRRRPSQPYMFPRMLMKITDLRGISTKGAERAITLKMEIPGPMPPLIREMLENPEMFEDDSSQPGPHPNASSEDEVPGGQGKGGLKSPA
In short: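 TRANS format measured activity of exogenous NR-GAL4 fusion (RARg) in transfected HepG2 liver cells after 24 h dosing. Induced reporter RNA was detected by RT-PCR/capillary electrophoresis fluorescence, analysed in the positive direction against DMSO.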

Measured: outcome

O=C1OC(=O)c2cc(-c3ccc4c(c3)C(=O)OC4=O)ccc21
inactive: [1] | [2] | [3] | [4] | [5] | [6]

CCCCCCCCC(C)=O
inactive: [1] | [2] | [3] | [4] | [7] | [5] | [8]

CCO[Si](C)(C)OCC
inactive: [1] | [2] | [3] | [4] | [7] | [9] | [5]

COc1cc([N+](=O)[O-])ccc1N
inactive: [1] | [2] | [3] | [4] | [10] | [5] | [8]

CC(=O)CC(C)C
not listed: [6] | [7] | [9] | [12] | [13]
inactive: all other assays above

O=CC(F)(F)C(F)(F)C(F)(F)F
not listed: [9] | [10] | [11] | [13]
inactive: all other assays above

O=C1C=CC(=O)N1c1cccc(N2C(=O)C=CC2=O)c1
not listed: [6] | [7] | [9]
inactive: all other assays above
